Compound activity (PubChem)
MCL1-BIM inh = inhibitors of MCL1 binding to BIM-BH3, primary screen, biochemical, fluorescence polarization; 0.68% of 320,000 active; Induced myeloid leukemia cell differentiation protein Mcl-1 (Homo sapiens), Q07820; inhibition, % at 10.9 µM; GST-MCL1 / FITC-Bim-BH3 fluorescence polarization;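 active = inhibition above the mean inhibition of all tested compounds plus 3 SD, set per campaign, cut at about 40% in these data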;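 note: higher means more loss of mP so more displacement of Bim peptide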
GLD-1 TGE inh = GLD-1/TGE RNA complex disruptors, primary screen, biochemical, fluorescence polarization. Female germline-specific tumor suppressor gld-1 (Caenorhabditis elegans), Q17339. purified GLD-1 + fluorescein TGE RNA. inhibition, % at 5.96 µM. 0.44% of 320,000 active. AID 2280, 2010;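 active = percent inhibition above a per-plate cutoff, the plate mean of test compounds plus 3 SD, cut at about 30% in these data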
Target sequence (Q17339 whole entry, looked up): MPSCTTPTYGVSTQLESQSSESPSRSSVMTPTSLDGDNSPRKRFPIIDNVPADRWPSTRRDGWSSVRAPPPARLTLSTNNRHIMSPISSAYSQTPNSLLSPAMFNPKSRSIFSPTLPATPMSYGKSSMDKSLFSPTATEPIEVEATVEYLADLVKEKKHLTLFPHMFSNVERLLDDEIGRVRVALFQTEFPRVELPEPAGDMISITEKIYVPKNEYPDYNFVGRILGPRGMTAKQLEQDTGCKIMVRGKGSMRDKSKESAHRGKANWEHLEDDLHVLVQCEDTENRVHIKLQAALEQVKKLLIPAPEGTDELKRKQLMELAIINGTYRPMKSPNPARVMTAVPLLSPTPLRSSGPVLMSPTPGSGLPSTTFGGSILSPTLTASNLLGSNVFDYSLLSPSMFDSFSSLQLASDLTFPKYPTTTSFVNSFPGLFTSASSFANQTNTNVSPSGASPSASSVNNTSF
LANA-H2B inh = blockers of LANA interaction with H2A/H2B – biochemical, FP readout, HTS, primary screen; inhibition, % (test concentration not listed); AID 2629, 2010; 0.6% of 320,000 active; cell-free LANA-H2A/H2B peptide, fluorescence polarization; Protein LANA1 (Human herpesvirus 8 type P (isolate GK18)), Q9QR71; in the data active = inhibition mostly above about 10%, no sharp cut-off; inactive = mostly below about 6.7%
Bcl-xL primary = inhibitors of human Bcl-xL, primary screen, biochemical, fluorescence polarization, HTS. 0.7% of 320,000 active. AID 2129, 2009. inhibition, % at 10.9 µM. GST-Bcl-xL / FITC-Bim BH3 peptide fluorescence polarization;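 active = inhibition above the mean of all tested compounds plus 3 SD, cutoff set per campaign, cut at about 30% in these data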;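 note: inhibitors lower millipolarization by displacing the labeled peptide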
Target sequence (Q07817 whole entry, looked up): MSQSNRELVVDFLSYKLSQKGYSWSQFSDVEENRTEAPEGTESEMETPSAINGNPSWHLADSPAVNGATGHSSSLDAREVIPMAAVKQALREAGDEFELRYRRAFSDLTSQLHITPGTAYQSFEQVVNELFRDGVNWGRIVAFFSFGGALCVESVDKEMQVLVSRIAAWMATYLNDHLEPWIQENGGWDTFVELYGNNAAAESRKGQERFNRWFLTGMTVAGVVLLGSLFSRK
MEX-5 binding = MEX-5 zinc finger RNA-binding disruptors – biochemical, C. elegans, fluorescence polarization, MLPCN library, primary screen; 0.38% of 300,000 active; activity score (negative = inhibition of binding), % at 10 µM; MEX-5/FITC-TCR2 RNA binding; active compounds read low; AID 1832, 2009;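 active = inhibition past about -25% in most replicates, and total fluorescence under double the plate's negative control median, limit read from the data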
Yeast superoxide = reduction of superoxide in aged yeast, primary screen, HTS. 0.18% of 330,000 active. superoxide response (% of plate mean), % at 10 µM. S. cerevisiae aged cells, superoxide DHE fluorescence; active compounds read low;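 active = superoxide response under a set limit, about three screen SD below normal, cut at about 65% in these data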;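 note: yeast aged for seven days with compound at 30 °C before DHE staining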
GLD-1 TGE cf = GLD-1/TGE RNA binding inhibitors, retest, confirmation, biochemical, fluorescence polarization, triplicate | shares compounds with GLD-1 TGE inh | GLD-1/FL-TGE RNA fluorescence polarization | inhibition, % at 5.96 µM | 10% of 550 active | AID 2459, 2010;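 active = average inhibition across triplicates above the hit cutoff set in the primary screen, cut at about 32% in these data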
Of the large screens only hits and unclear results are named; the others gave an inactive call (follow-up assays come after a bar, where shown). A selection: hits, their analogues and other compounds. The true share with any hit is near 1.9%.

O=C(NCc1nc2ccccc2[nH]1)C1=C[C@@H](C2CCCCC2)C[C@@H](OCCCCO)O1	GLD-1 TGE inh 85 | GLD-1 TGE cf inactive
CS(=O)(=O)Nc1ccccc1C(=O)OCC(=O)N1CCC(c2ccccc2)=N1	none (no result: MEX-5 binding)
O=C(Nc1ccc(Cl)cc1)Nc1ccc(N2CCC(C(F)(F)F)CC2)nc1	GLD-1 TGE inh 38, Bcl-xL primary 31 | GLD-1 TGE cf inactive
COc1ccc(NC(=O)c2oc3ccccc3c2NC(=O)C2CCCO2)cc1OC (stereo unspecified)	GLD-1 TGE inh 70 | GLD-1 TGE cf inactive
Cc1sc2nc(C(C)(C)C)oc(=O)c2c1C	GLD-1 TGE inh 117 | GLD-1 TGE cf inactive
COc1ccc(COC(=O)C2CCN(S(=O)(=O)c3ccc(OC)c(OC)c3)CC2)cc1	none (no result: MEX-5 binding)
Cc1cc2cc(CNC(=O)C3CCCC3)ccc2n1C	GLD-1 TGE inh 37 | GLD-1 TGE cf inactive
CS(=O)(=O)c1sc2nc(-c3cccs3)cc(-c3ccccc3)c2c1N	GLD-1 TGE inh 53 | GLD-1 TGE cf inactive
COCCn1c(CN2CCN(c3ccccc3)CC2)nc2c1c(=O)n(C)c(=O)n2C	GLD-1 TGE inh 33 | GLD-1 TGE cf inactive
Cc1c(O)ccc2cc(S(=O)(=O)c3ccccc3)c(=O)oc12	GLD-1 TGE inh 34, Bcl-xL primary 37 | GLD-1 TGE cf 49
CN(C)CC/C=C1/c2ccccc2CS(=O)(=O)c2ccccc21	none (no result: MEX-5 binding)
Cc1ccc(C2c3sc(=O)[nH]c3SC3C(=O)NC(=O)C32)cc1 (stereo unspecified)	GLD-1 TGE inh 54, MEX-5 binding -46 | GLD-1 TGE cf inactive
CCCc1nc(SCC(=O)N2CCC(C)CC2)c2c(=O)n(C)c(=O)n(C)c2n1	none (no result: MEX-5 binding)
O=C(CSc1ccc(-c2ccco2)nn1)NCc1ccccc1Cl	MCL1-BIM inh 41, GLD-1 TGE inh 34, Bcl-xL primary 42 | GLD-1 TGE cf inactive
Cc1[nH]n(-c2ccccc2)c(=O)c1/C=N/O	none
CC1C2(C)OCC(C#N)(C(=N)O2)C1(C#N)C#N (stereo unspecified)	GLD-1 TGE inh 36, Bcl-xL primary 32 | GLD-1 TGE cf inactive
Oc1ccc(/C=N/Nc2ccnc3cc(Cl)ccc23)cc1O	none
Cc1ccc(NC(=O)COC(=O)Cn2cnc3ccccc32)c(C)c1	none (no result: MCL1-BIM inh, Bcl-xL primary, MEX-5 binding)
COc1ccc(NS(=O)(=O)c2ccc3c(c2)NC(=O)CC(=O)N3)cc1OC	none
CCN(Cc1ccccc1)C(=O)CCS(=O)(=O)c1ccc2c(c1)n(C)c(=O)c(=O)n2C	GLD-1 TGE inh 46 | GLD-1 TGE cf inactive
Cc1cc2cc(CNC(=O)c3ccc(Br)o3)ccc2n1C	GLD-1 TGE inh 38 | GLD-1 TGE cf inactive
CC(=O)Nc1ccc(S(=O)(=O)NCc2ccc3c(c2)cc(C)n3C)cc1	GLD-1 TGE inh 44, Bcl-xL primary 34 | GLD-1 TGE cf inactive
COc1ccc(NC(=O)CSCc2cc(=O)n3c(C)csc3n2)cc1	none
CN(CCc1ccccc1)C1CCCN(S(=O)(=O)N(C)C)C1 (stereo unspecified)	GLD-1 TGE inh 65 | GLD-1 TGE cf inactive
CSc1nc(N)nc2c1ncn2CC(=O)Nc1ccc(C)c(C)c1	none (no result: MCL1-BIM inh, LANA-H2B inh, Bcl-xL primary, MEX-5 binding)
CC(C)CCN(C(=O)c1cc(=O)[nH]c2ccccc12)c1c(N)n(Cc2ccccc2)c(=O)[nH]c1=O	none (no result: MEX-5 binding)
O=C(NCCc1c[nH]c2ccccc12)c1cnc2n(c1=O)CCS2	none
CN1CCN(c2nc3nonc3nc2N2CCN(C)CC2)CC1	GLD-1 TGE inh 35, Bcl-xL primary 33 | GLD-1 TGE cf inactive
CCc1cccc(C)c1NC(=O)C1=C(C(=O)O)CCCC1	GLD-1 TGE inh 39 | GLD-1 TGE cf inactive
N#CC1=C(N)C2=CCCC[C@H]2[C@H](c2ccccc2)C1(C#N)C#N	MCL1-BIM inh 42, GLD-1 TGE inh 40, Bcl-xL primary 35 | GLD-1 TGE cf inactive
COc1ccc(-n2cc(CNCC3CCOCC3)c(-c3cccc(F)c3)n2)cc1	none
COc1ccc(NC(=O)c2cc(=O)c3ccccc3o2)cn1	MCL1-BIM inh 48, GLD-1 TGE inh 41, Bcl-xL primary 44 | GLD-1 TGE cf inactive
CCOC(=O)C1=C(Cc2ccc(Cl)cc2)C(=O)c2ccccc2C1=O	GLD-1 TGE inh 33 | GLD-1 TGE cf inactive
COc1cc2c(cc1OC)C(SC)=NC1(CCCC1)C2	none
CCOC(=O)C(=O)/C(C#N)=C/Nc1ccc(F)cc1	none
O=C(Nc1sc2c(c1C(=O)O)CCC2)c1ccccc1	GLD-1 TGE inh 49 | GLD-1 TGE cf inactive
COc1ccc(/C=N/NC(=O)CNC(=O)c2ccncc2)cc1OC	none
C/C(N)=C(/C#N)C(=O)COC(=O)c1ccc(OCC2CCCO2)cc1 (stereo unspecified)	none
CC(=O)O[C@H]1CC(=O)OC(C)(C)C2CC(=O)[C@]3(C)C(CC[C@@](C)([C@@H](O[C@@H]4O[C@H](CO)[C@@H](O)[C@H](O)[C@H]4O)c4ccoc4)[C@@]34O[C@@H]4C(=O)O)[C@]21C (stereo partly specified)	none (no result: MEX-5 binding)
COc1ccc(OC)c(NC(=O)c2cc3c(cc2Cl)N2CCCCCC2=NS3(=O)=O)c1	GLD-1 TGE inh 35 (no result: MCL1-BIM inh, Bcl-xL primary, MEX-5 binding) | GLD-1 TGE cf inactive
CC(C)CCn1c(Cl)nc2c1c(=O)n(C)c(=O)n2C	GLD-1 TGE inh 31 | GLD-1 TGE cf inactive
Cc1nc(SCc2nc3c(F)cccc3[nH]2)c2oc3ccccc3c2n1	none (no result: MCL1-BIM inh, Bcl-xL primary, MEX-5 binding)
N#Cc1c(NCCO)nc(NCc2ccccc2)c2c1CCN(Cc1ccccc1)C2	MCL1-BIM inh 50, GLD-1 TGE inh 36, Bcl-xL primary 46 | GLD-1 TGE cf inactive
N#CC1=C(N)C2=CCCC[C@H]2[C@H](c2ccc(Br)cc2)C1(C#N)C#N	GLD-1 TGE inh 37, Bcl-xL primary 40 (no result: MEX-5 binding) | GLD-1 TGE cf inactive
O=C(OCCN1CCCCC1)c1c[nH]c2ccccc12	GLD-1 TGE inh 32 (no result: MEX-5 binding) | GLD-1 TGE cf inactive
Cc1cccc(N2CCN(C(=O)C3COc4ccccc4O3)CC2)c1C (stereo unspecified)	GLD-1 TGE inh 100 | GLD-1 TGE cf inactive
CCN(CC)CCNc1cc(C)c(C#N)c2nc3ccccc3n12	GLD-1 TGE inh 32, Bcl-xL primary 33 | GLD-1 TGE cf inactive
COCCNC(=O)c1c(CS(=O)(=O)c2ccccc2)noc1C(=O)NCc1ccccc1	none (no result: Yeast superoxide)
